Some of the results follow. Results filed as inconclusive are left out. Activity calls are given as the source filed them. Calls follow the shape of the dose curve; as a rule, active = well fitted inhibition curve with a large enough effect; inconclusive = small, poorly fitted or top-dose-only effect; inactive = no such curve, though single readings can be large or run the other way.
Assay: qHTS Assay for Inhibitors of Hepatitis C Virus (HCV): Confirmation Assay for Cherry-picked Compounds
Conditions: HCVcc-Cre infectious virus cell assay, luciferase, inhibition
From the text: Hepatitis C virus (HCV) infects about 200 million people in the world. Many infected people progress to chronic liver disease including cirrhosis with a risk of developing liver cancer. To date, there is no effective vaccine for hepatitis C. Current therapy based on interferon is only effective in about half of the patients and is associated with significant adverse effects. The fraction of people with HCV who can complete a successful treatment is estimated to be no more than 10 percent. Recent development of direct-acting antivirals against HCV, such as protease and polymerase inhibitors, is promising but still requires combination with peginterferon and ribavirin for maximal efficacy. In addition, these agents are associated with high rate of resistance and many have significant side effects. Due to the lack of a culture system for infectious HCV, the search for new HCV drugs has been greatly hampered. […] High-throughput screening (HTS) with an infectious HCV system would cover the complete spectrum of potentially druggable targets in all stages of HCV lifecycle, and would have more biological relevance than other cell-based assays. Moreover, targeting several key processes in the viral life cycle may not only increase antiviral efficacy; more importantly, it may also reduce the capacity of the virus to develop resistance to the compound.
The goal of this project is to identify novel HCV inhibitors as new therapies for hepatitis C, using a highly sensitive and specific assay platform based on a HCV infectious cell culture system established in the laboratory and adapted for high-throughput HCV drug screen. The data herein is the result of the confirmation assay against the cherry picked compounds. Decrease in the confirmatory assay signal, indicative of the HCV inhibition is the desired outcome for this assay.
NIH Chemical Genomics Center [NCGC]
NIH Molecular Libraries Probe Centers Network [MLPCN]
Assay Submitter (PI): Jake Liang, NIDDK
Cells were plated in a 1536-wel tissue culture grade plates at a final concentration of 1,000 cells/well (3 uL volume). The assay plate was culture for 4 h. Then 23 nL of compounds from the library collection was added to each well followed by 2.5 µL of HCVcc-Cre virus (~ 0.5 moi). The plates were further cultured for 44 hr at 37C. A volume of 4.5 uL luciferase substrates was added to each well and the plates were incubated at room temperature for 15 min. The luciferase activity was read for 15 sec using the PerkinElmenr ViewLux plate reader.
Also: nearly all actives have a fitted effect of over 80% in size.

Potency, active:
N#C/C(=C1\CCCN1)c1nc(-c2ccccc2)cs1 14.1 µM
CCCOc1ccc(C(=O)C(CCC(CNCC)C(=O)c2ccc(OCCC)cc2)CNCC)cc1 (stereo unspecified) 7.05 µM
CCC(C(=O)OCC(=O)Nc1ccc(C(=O)Nc2ccc(OC)cc2)cc1)c1ccccc1 (stereo unspecified) 8.87 µM
Cc1c(-c2cccc(Cl)c2)nc2ccccc2c1C(=O)OCC(=O)N(C)C1CCS(=O)(=O)C1 (stereo unspecified) 14.1 µM
COc1ccc(Cl)cc1NC(=O)c1oc(C)nc1C 12.5 µM
COc1ccc(OCCNC(=O)c2cc(C3CC3)nc3c2cnn3C(C)C)cc1 0.353 µM
Cc1ccc(C)c(NC(=S)NNC(=S)Nc2ccc(C(C)C)cc2)c1 22.3 µM
CN(C)c1nc(N)nc(CSc2nnnn2-c2cccc3ccccc23)n1 5.6 µM
COc1ccc(C(C(=O)NC2CCCCC2)N(C(=O)CCl)c2ccccc2Cl)cc1 (stereo unspecified) 3.15 µM
COc1ccc(NC(=O)c2sc(N3CCOCC3)nc2-c2ccccc2)c(OC)c1 14.1 µM
Cc1cc(-c2cccs2)nc(-n2cccc2)n1 9.95 µM
Cc1ccc(C)c(N2CCN(C(=O)CCCCCn3c(=S)[nH]c4ccc(N5CCOCC5)cc4c3=O)CC2)c1 2.8 µM
CC(C)(C)c1ccc(Oc2ccc(N)cc2)cc1 2.8 µM
CCCc1nc2ccccc2c(C(=O)OCc2nnc(-c3cc(OC)c(OC)c(OC)c3)o2)c1CC 14.1 µM
CC(C)(C)Nc1nc(-c2ccccn2)nc2ccccc12 1.99 µM
COCCCn1c(SCc2cccc(OC)c2)nc2cc(OC)c(OC)cc2c1=N 14.1 µM
